Each sequence was assayed against CTNNBL1 (assay: pooled miR-30 sensor sort-seq; sequence = guide strand). Details: shRNA.

First: TTGTCTGGAAACTTAATCCGCA
Second: ATCTCTGTCAATAATCTGCAGC
The sensor-assay potency score (higher = more potent) of the first is higher: -0.219 for the first, -0.982 for the second.

Going from AAGCACATCGATTCCATCCAGC to TATCGTGTCCGAGCAAGCCGAG, the sensor-assay potency score (higher = more potent) falls from -0.642 to -1.14.

Compared with ATCTGTATTATCGTGTCCGAGC, TACAGCATTCAGCTCCACCAGA is higher in sensor-assay potency score (higher = more potent): -1.22 for the first, -0.685 for the second.

Each sequence was assayed against CTSB in the same assay as above. Details: shRNA.

First: TGACGTGTTGGTACACTCCTGA
Second: TAAACATAACTCTCTGGGGTGG
The sensor-assay potency score (higher = more potent) of the first is higher: 0.569 for the first, -0.755 for the second.

Compared with TAGTTGACCAGCTCATCCGACA, TCGGTAAACATAACTCTCTGGG is higher in sensor-assay potency score (higher = more potent): -0.966 for the first, -0.352 for the second.

Compared with TTGTAGGTCGGGCTGTAGCCAG, TATCCGTAGTGCTTGTCCTGTT is higher in sensor-assay potency score (higher = more potent): -1.22 for the first, -0.438 for the second.

Going from TCACAGATCTTGCTACACTTGG to TTTTCTTGTCCAGAAGTTCCAA, the sensor-assay potency score (higher = more potent) falls from -0.121 to -0.152.

First: TCTCTGATCTCTTTGATGGTGG
Second: TTGGCAACCAGCCAGTAGGGTG
The sensor-assay potency score (higher = more potent) of the first is higher: -0.142 for the first, -1.27 for the second.

First: TTGTCCAGAAGTTCCAAGCTTC
Second: ATAGTTGACCAGCTCATCCGAC
The sensor-assay potency score (higher = more potent) of the first is higher: -0.113 for the first, -0.423 for the second.

First: TTGTAGAGCAGGAAGTCCGAAT
Second: TTCTATTAAAGAATCATGCTGA
The sensor-assay potency score (higher = more potent) of the first is lower: -0.653 for the first, 0.656 for the second.

First: TGTTGGTACACTCCTGACTTGT
Second: TTCTCGCTATTGGAGACGCTGT
The sensor-assay potency score (higher = more potent) of the first is higher: -1.2 for the first, -1.66 for the second.

First: TTTTTGTAGATCTCGGCCATGA
Second: TTCCACAGTGATCCTGTCCTCT
The sensor-assay potency score (higher = more potent) of the first is lower: -0.154 for the first, -0.145 for the second.

Going from TTGTCCTGTTTGTAGGTCGGGC to TTCTGATTCGATTCCACAGTGA, the sensor-assay potency score (higher = more potent) rises from -0.855 to -0.73.

Going from TTTGTTGACATAGTTGACCAGC to TTTCTTGTCCAGAAGTTCCAAG, the sensor-assay potency score (higher = more potent) falls from -0.0911 to -1.12.

First: TAACTTGACAGGGTGAAGCTGT
Second: TTGGTGTGGATGCAGATCCGGT
The sensor-assay potency score (higher = more potent) of the first is higher: -0.16 for the first, -1.05 for the second.

Each sequence was assayed against CTSH in the same assay as above. Details: shRNA.

First: TTTGGTGGCTGAGCAATTCTGA
Second: TCGTCATAGATTGTGATGTTGG
The sensor-assay potency score (higher = more potent) of the first is higher: -0.218 for the first, -0.963 for the second.

First: TTCAGCAAAGCTCATGTCTGAA
Second: TTTTATGGCAGGAAGTACTGGA
The sensor-assay potency score (higher = more potent) of the first is lower: -0.714 for the first, 0.401 for the second.

First: TTGTTGTACAGGATATACTCGA
Second: TTCCTCGTCATAGATTGTGATG
The sensor-assay potency score (higher = more potent) of the first is higher: 0.136 for the first, -1.43 for the second.

Compared with TTACGGTGCTTAGACATCCATG, TTTATCTGGAGTTTTATGGCAG is higher in sensor-assay potency score (higher = more potent): -1.04 for the first, -0.245 for the second.

First: TTCTCCATACCCAACAGCCAGT
Second: TTCTATACATCATGAAGTCCTG
The sensor-assay potency score (higher = more potent) of the first is lower: -1.28 for the first, -0.782 for the second.

Reference: the OligoGym collection
